Several values for one entry are separate records, joined by “and”; a condition that tells them apart may be missing. Equal values may be shown once. The campaign covered roughly 5,500 compounds. About 2,000 (36%) were called active. Not shown: some 18% with an inconclusive outcome. No stated cut-off is given here; in the data, active means normalized growth mostly below about 0.91 (no sharp cut-off); inconclusive means no clear call, values can overlap the other calls; inactive means mostly above about 0.92. Some of the results follow.
Experiment: chemical genetic growth profiling, strain panel (AID 1159580);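 further: tested at 20 µM; growth read once vehicle control cultures reached saturation at 30 °C; 1 = growth at the plate median or of vehicle wells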
Conditions: S. cerevisiae deletion strains, growth OD

Measured: normalized growth

O=c1cc(-c2ccc(O)cc2)oc2cc(O[C@@H]3O[C@H](CO)[C@@H](O)[C@H](O)[C@H]3O)cc(O)c12
inactive: locus YAL021C, strain ccr4, stronger effect = lower value 0.975 | locus YAL026C, strain drs2, stronger effect = lower value 1.02 | locus YAL030W, strain snc1, stronger effect = lower value 1.01 | locus YBL061C, strain skt5, stronger effect = lower value 1.01 | locus YBR009C, strain hhf1, stronger effect = lower value 0.995 | locus YBR021W, strain FUR4, stronger effect = lower value 0.953 | locus YBR023C, strain chs3, stronger effect = lower value 0.995 | locus YBR171W, strain sec66, stronger effect = lower value 1.02 | locus YBR229C, strain ROT2, stronger effect = lower value 0.983 | locus YBR231C, strain swc5, stronger effect = lower value 1.04 | locus YBR279W, strain paf1, stronger effect = lower value 1 | locus YCL011C, strain gbp2, stronger effect = lower value 0.992 | locus YCL016C, strain dcc1, stronger effect = lower value 0.983 | locus YCL029C, strain bik1, stronger effect = lower value 0.973 | locus YCL069W, strain vba3, stronger effect = lower value 1 | locus YCR088W, strain abp1, stronger effect = lower value 1 | locus YDL005C, strain med2, stronger effect = lower value 1.03 | locus YDL035C, strain GPR1, stronger effect = lower value 0.999 | locus YDL040C, strain nat1, stronger effect = lower value 0.998 | locus YDL074C, strain BRE1, stronger effect = lower value 0.974 | locus YDL101C, strain DUN1, stronger effect = lower value 0.986 | locus YDL185W, strain tfp1, stronger effect = lower value 0.968 | locus YDL192W, strain arf1, stronger effect = lower value 0.976 | locus YDR001C, strain nth1, stronger effect = lower value 1.01 | locus YDR069C, strain doa4, stronger effect = lower value 1.01 | locus YDR101C, strain arx1, stronger effect = lower value 0.981 | locus YDR137W, strain rgp1, stronger effect = lower value 1.01 | locus YDR150W, strain NUM1, stronger effect = lower value 0.988 | locus YDR159W, strain sac3, stronger effect = lower value 1.06 | locus YDR162C, strain NBP2, stronger effect = lower value 1.02 | locus YDR195W, strain ref2 1.01 | locus YDR297W, strain sur2, stronger effect = lower value 1.02 | locus YDR318W, strain mcm21, stronger effect = lower value 0.986 | locus YDR334W, strain swr1, stronger effect = lower value 1.01 | locus YDR335W, strain msn5, stronger effect = lower value 1 | locus YDR388W, stronger effect = lower value 0.973 | locus YDR392W, strain spt3, stronger effect = lower value 0.935 | locus YDR502C, strain sam2, stronger effect = lower value 0.982 | locus YEL003W, strain gim4, stronger effect = lower value 1.02 | locus YEL037C, strain rad23, stronger effect = lower value 1.01 | locus YEL061C, strain CIN8 (second series), stronger effect = lower value 1 | locus YEL061C, strain CIN8, stronger effect = lower value 0.99 | locus YER015W, strain faa2, stronger effect = lower value 0.993 | locus YER016W, strain bim1, stronger effect = lower value 1.01 | locus YER110C, stronger effect = lower value 0.995 | locus YER111C, strain swi4, stronger effect = lower value 1.01 | locus YER155C, strain BEM2 (second series), stronger effect = lower value 1.05 | locus YER155C, strain BEM2, stronger effect = lower value 0.98 | locus YER167W, strain BCK2, stronger effect = lower value 0.967 | locus YFR010W, strain ubp6, stronger effect = lower value 1.02 | locus YGL078C, strain dbp3, stronger effect = lower value 0.984 | locus YGL086W, strain mad1, stronger effect = lower value 0.978 | locus YGL167C, strain pmr1, stronger effect = lower value 1 | locus YGL173C, strain kem1, stronger effect = lower value 1.03 | locus YGL227W, strain vid30, stronger effect = lower value 1.01 | locus YGL240W, strain doc1, stronger effect = lower value 1.02 | locus YGL248W, strain PDE1, stronger effect = lower value 1 | locus YGL253W, strain hxk2, stronger effect = lower value 1.01 | locus YGR078C, strain PAC10, stronger effect = lower value 0.999 | locus YGR135W, strain pre9, stronger effect = lower value 0.973 | locus YGR252W, strain gcn5, stronger effect = lower value 0.974 | locus YHR013C, strain ard1, stronger effect = lower value 0.994 | locus YHR027C, strain rpn1, stronger effect = lower value 1.01 | locus YHR030C, strain SLT2, stronger effect = lower value 0.986 and 1.05 | locus YHR079C, strain IRE1 (second series), stronger effect = lower value 0.971 | locus YHR079C, strain IRE1, stronger effect = lower value 1.03 | locus YHR094C, strain hxt1, stronger effect = lower value 0.972 | locus YHR129C, strain ARP1, stronger effect = lower value 0.988 | locus YHR142W, strain chs7, stronger effect = lower value 1 | locus YHR200W, strain rpn10, stronger effect = lower value 0.957 | locus YIL066C, strain RNR3, stronger effect = lower value 0.979 | locus YIL073C, strain SPO22, stronger effect = lower value 0.969 | locus YIL125W, strain kgd1, stronger effect = lower value 0.974 | locus YIR030C, strain dcg1, stronger effect = lower value 0.987 | locus YJL092W, strain hpr5, stronger effect = lower value 1 | locus YJL095W, strain BCK1 (second series), stronger effect = lower value 1.02 | locus YJL095W, strain BCK1, stronger effect = lower value 1.02 | locus YJL115W, strain asf1, stronger effect = lower value 1.01 | locus YJL129C, strain trk1, stronger effect = lower value 1 | locus YJL134W, strain LCB3, stronger effect = lower value 0.983 | locus YJL154C, strain vps35, stronger effect = lower value 1.01 | locus YJL164C, strain tpk1, stronger effect = lower value 0.979 | locus YJL166W, strain qcr8, stronger effect = lower value 1.01 | locus YJL168C, strain set2, stronger effect = lower value 0.995 | locus YJL187C, strain SWE1 (second series), stronger effect = lower value 0.998 | locus YJR043C, strain POL32, stronger effect = lower value 0.995 | locus YJR066W, strain TOR1, stronger effect = lower value 0.998
